Paper PMC13494018
Unmarked numbers belong to inactive results. The rule behind the calls is not given here.

B1: design_487_778f5c6d-c470-43b8-8f82-464af6177e08_1348_dldesign_0_cycle1_af2pred (protein)
chain: AEKKREEAKKLVEEAKKLAEKGDFEKAVEKLREAVALDPSVIGEALEAVKVIAEKNPAAAPAASLAIIRAAQEA
B2: design_488_244881a1-ba0c-4c08-ad9c-1f64cf93580a_1373_dldesign_0_cycle1_af2pred (protein)
chain: MTAAQAAAAVASLAQSAVLAAKQDPALAKQAVEAAQSFAIWATTKLGDAALAEAAAKALKDAGKAAPAVAKQAEAAAKAVLDTAKKL
B3: design_488_244881a1-ba0c-4c08-ad9c-1f64cf93580a_362_dldesign_0_cycle1_af2pred (protein)
chain: AEEERRRAALAERARAVLQQAAAVGSQAAIADPSVSGTILDGLKEAYELLARGEVERALEVAEALLASAQATLAAL
B4: design_488_244881a1-ba0c-4c08-ad9c-1f64cf93580a_782_dldesign_0_cycle1_af2pred (protein)
chain: AAAQAARAYAVLKAHADAAAKRAAELAAEGAEGARAGAQLLAVVSDAAAGAAKAFPEYAAELNALAAAAAAAAAAAAAAAAAAEAAA
B5: design_488_244881a1-ba0c-4c08-ad9c-1f64cf93580a_642_dldesign_0_cycle1_af2pred (protein)
chain: AEAARKAALAVRTAAASFKAAADAGASAEAVKKLGEVMAQSVEAYDPEVGKEVKAKVEELAKLPDAKKAAAELAKFMEAKAKEVAAK
B6: design_487_778f5c6d-c470-43b8-8f82-464af6177e08_1930_dldesign_0_cycle1_af2pred (protein)
chain: AQAAADAAEALSELAIKFSKLAKKISPEAAAYFARAAGYFLRASGILRAGGDAAAAAAALAKGLALFLLGLAILKKVLS
B7: design_488_244881a1-ba0c-4c08-ad9c-1f64cf93580a_1131_dldesign_0_cycle1_af2pred (protein)
chain: DEASEKAEAAYNKAKALEAAGADPNDILAAYVDAMGYLSEAARAAREAGREEEAEKWQAKLKEAQKNATKAAKAAVAAARA
B8: design_487_778f5c6d-c470-43b8-8f82-464af6177e08_1639_dldesign_0_cycle1_af2pred (protein)
chain: GALAVQTARASAAQAVAAVAAAPAEEAPARVAAAEKLLAVLDGIAEAASPEAGAQIRAIVDAARAAIAATAAAKAAA
B9: design_487_778f5c6d-c470-43b8-8f82-464af6177e08_1978_dldesign_0_cycle1_af2pred (protein)
chain: AKEKAIEEITALRELAVKAAEEVGKEEEKEKIKELTEKAIEALDNPEESARLITKAAAIAVEVAPEKAAQIRRLASAAIQAALAT
B10: design_487_778f5c6d-c470-43b8-8f82-464af6177e08_1544_dldesign_0_cycle1_af2pred (protein)
chain: AALQQANAALKAAQSLVDHVKKNPEFSPESIIKVADVAIELAKQAEEEAAKADPEVAKKAKEAKEEAEKIKKEAA
B11: design_487_778f5c6d-c470-43b8-8f82-464af6177e08_1499_dldesign_0_cycle1_af2pred (protein)
chain: DEAELLEAINRAGRETRERLLALGESEAEATRAASAVQVVGYAALTGNAEAEAIGMASLATVGKGRPVAVAAAEEVADRIRAA
B12: design_488_244881a1-ba0c-4c08-ad9c-1f64cf93580a_165_dldesign_0_cycle1_af2pred (protein)
chain: MTPADQLIELARAIVEQAKASDPETAAVNAAGAEAAAGALRNYAAANPETGPKAEAAAKEAEAAAKAIKAAVAAAK
B13: design_488_244881a1-ba0c-4c08-ad9c-1f64cf93580a_492_dldesign_0_cycle1_af2pred (protein)
chain: ATALLRSALAQAKSAIIAMKQDPEQGAQLAEGAALTAKAAGDEETAKKLEEAAKLAKEGKAEEAIKLLEEAAKELAKAI
B14: design_488_244881a1-ba0c-4c08-ad9c-1f64cf93580a_302_dldesign_0_cycle1_af2pred (protein)
chain: MMAEYEARARELFEKAAASDPETARKIGEEMVKLAKEDVEFGNVAALVAAQVAAESGSPVLRQIQAAIARTVIEQLA
B15: design_488_244881a1-ba0c-4c08-ad9c-1f64cf93580a_858_dldesign_0_cycle1_af2pred (protein)
chain: DEEREKLLAEAEKYLAAAVAAAKAAGVQGGQVRAIANSLAIALRTGNTAGAATLLTSLVATAAKVGPEVLTHANKAKEKATQWIALA
B16: design_487_778f5c6d-c470-43b8-8f82-464af6177e08_2394_dldesign_0_cycle1_af2pred (protein)
chain: AAEEAERIIEGNRQLGLAIAEGSASKEEMKAKVDEAVEKARKAVEEDPEKGPEYALELFTKTNKEIMLQALAELT
B17: design_488_244881a1-ba0c-4c08-ad9c-1f64cf93580a_931_dldesign_0_cycle1_af2pred (protein)
chain: MKELEEAAKRALELAPPEHRPLMERLVAIARELAKIIGDEEAAAILGEGVLEGARDPERAVDITMAAQGAAIRLAHARQSA
B18: design_487_778f5c6d-c470-43b8-8f82-464af6177e08_2029_dldesign_0_cycle1_af2pred (protein)
chain: ATAAEIAARMGAAIKRNALANMDEIAAELADDPELAAKRLAAVVENARKMLEAAGLTPEEVAALVAELEARADELVEANRA
B19: design_488_244881a1-ba0c-4c08-ad9c-1f64cf93580a_204_dldesign_0_cycle1_af2pred (protein)
chain: LAATRAAANAVLTRASKLNLQAVADPALAEVAALANQAIALALAGLADPATLAADTAAAAAVLDQAEALAKLVA
B20: design_488_244881a1-ba0c-4c08-ad9c-1f64cf93580a_1058_dldesign_0_cycle1_af2pred (protein)
chain: MAEAQALLLETAKEAYEYAKEDPENAEYYLAAATHVLRALSALTTDPAKAIELLEKAIEEAKKTDPEKGEELIKKIEEAKKLVEAAA
B21: design_488_244881a1-ba0c-4c08-ad9c-1f64cf93580a_1252_dldesign_0_cycle1_af2pred (protein)
chain: DAARRQGAVAFMQQVLESAKNYPEAAPIAQAGLDRVAAAVAAGAPADEVVALARREAAAANKAMIAAAKA
B22: design_488_244881a1-ba0c-4c08-ad9c-1f64cf93580a_688_dldesign_0_cycle1_af2pred (protein)
chain: DTARQALIASAQQARKQLEAAKALTPEEQARAAQAVLELARQLAESAEAAGDEEALALAREVAEAAEAAIKEAKAA
B23: design_488_244881a1-ba0c-4c08-ad9c-1f64cf93580a_765_dldesign_0_cycle1_af2pred (protein)
chain: AADVAQAKEYAKQAKEFAEQADPELAKEVGKEAEALVKEAEADPSKAAEYLNKVGQLYVQAAAAAMKKLA
B24: design_487_778f5c6d-c470-43b8-8f82-464af6177e08_1381_dldesign_0_cycle1_af2pred (protein)
chain: MVEKAIEMVEKATKEAAARAPAKAEEIKKLGEKFKKEVEYLGKLNPESGLVMARGAVGALKDIADKEAKA
B25: design_488_244881a1-ba0c-4c08-ad9c-1f64cf93580a_578_dldesign_0_cycle1_af2pred (protein)
chain: GAAAAARRAAAFTLLEIARSLVAAGPQYAGSAIRTAAQALALVAPEYEEEVRAVGREEGAAAAVEYARELLA
B26: design_487_778f5c6d-c470-43b8-8f82-464af6177e08_1484_dldesign_0_cycle1_af2pred (protein)
chain: SRLEELRRRRDEYVAQLEVAIAELEELSKRAVTEEARRAAEEARALVEEGDKDPERGANIVGRALVQAQAALARARRLNEAA
B27: design_487_778f5c6d-c470-43b8-8f82-464af6177e08_1924_dldesign_0_cycle1_af2pred (protein)
chain: MEKETEELLKKAKELIEKAKELAKEVLKKDPISGRGIQAAVKSAEELLKRGIEGEDSLRYAKQALELAKVALEMAKATLAA
B28: design_487_778f5c6d-c470-43b8-8f82-464af6177e08_1892_dldesign_0_cycle1_af2pred (protein)
chain: AAQALLAQANAALGQLLDLAAEASASSPEEAARATAQMRETAAAAQAAAAAAAAQDPAIAPQAQAIAASAAALARNAEELVAAR
B29: design_487_778f5c6d-c470-43b8-8f82-464af6177e08_1416_dldesign_0_cycle1_af2pred (protein)
chain: DEEERKKKAAEIMKKQAEKLKALAAADPANALTYRAAAALFEAAAIETLKDPEKGLKVGEDAVGLMAQVPAVAPEAKAAYEKAKALL
B30: design_488_244881a1-ba0c-4c08-ad9c-1f64cf93580a_114_dldesign_0_cycle1_af2pred (protein)
chain: AAAALAGEVSAELVEIVGEAARVLGEAERLGDAEVVALAREARALANKALAALAAGDVEKAVEYAKKAREKLEEARRRLEEVKRR
B31: design_488_244881a1-ba0c-4c08-ad9c-1f64cf93580a_1220_dldesign_0_cycle1_af2pred (protein)
chain: DETEKKREEAKKEAEKLIEELEKAGKEVAAVPAASNMALATAKQGKKQLKEAEKLSPEEALKVYEAVKKSAEVALEIARATKAALAA
B32: design_488_244881a1-ba0c-4c08-ad9c-1f64cf93580a_631_dldesign_0_cycle1_af2pred (protein)
chain: GLRESTEKVLEVAGQLAAQTAATSPELGPQAAAVAEAGRARAEALIAAGDYEGAFAAANEAAAQLSRLAVQAAQAAAAA
B33: design_488_244881a1-ba0c-4c08-ad9c-1f64cf93580a_478_dldesign_0_cycle1_af2pred (protein)
chain: ITEAEAKELAEMVRTPETAPEAAARLEALGAASTPGQAAFFRAAAALARLAAEAPEEERPRYAEGVLKILQAAI
B34: design_488_244881a1-ba0c-4c08-ad9c-1f64cf93580a_123_dldesign_0_cycle1_af2pred (protein)
chain: GGEEEGEELLERGREAAEEIARLPLSETERLARLTGEALEYAREAARVAGGEKAREILTAISRAHAASVA
B35: design_488_244881a1-ba0c-4c08-ad9c-1f64cf93580a_236_dldesign_0_cycle1_af2pred (protein)
chain: PVERAIRLAEGAITFLEGLIVARKDGNAAGAAAYAQAAKTLLEELAKLLPGEIAKEATEAAKLAADPATAEKALALAKKILERIKKE
B36: design_488_244881a1-ba0c-4c08-ad9c-1f64cf93580a_1178_dldesign_0_cycle1_af2pred (protein)
chain: SDAEKAESALKFLNTLEEIGIIAKKEYGPEFAQNMINSIENSSKIFAAAVSPEYAKKILEKAKEAIEKIKAA
B37: design_487_778f5c6d-c470-43b8-8f82-464af6177e08_2068_dldesign_0_cycle1_af2pred (protein)
chain: AAAEAAAAAEAQEKAKEAAEKAVENIDDPELAEKYAEEAGKALLAGADLEEVLTYANSLNPEVARLIARAYARLGAAAVRA
B38: design_487_778f5c6d-c470-43b8-8f82-464af6177e08_2307_dldesign_0_cycle1_af2pred (protein)
chain: AAEAEEEAKKLAEEAAKLVAAVDPSIAEEVAKALELGNLAQVKTMLVLAQSAYESTDPAARALALANLRTVAAQAIARAA

Target: CD276, Q5ZPR3
Sequence (Q5ZPR3 whole entry): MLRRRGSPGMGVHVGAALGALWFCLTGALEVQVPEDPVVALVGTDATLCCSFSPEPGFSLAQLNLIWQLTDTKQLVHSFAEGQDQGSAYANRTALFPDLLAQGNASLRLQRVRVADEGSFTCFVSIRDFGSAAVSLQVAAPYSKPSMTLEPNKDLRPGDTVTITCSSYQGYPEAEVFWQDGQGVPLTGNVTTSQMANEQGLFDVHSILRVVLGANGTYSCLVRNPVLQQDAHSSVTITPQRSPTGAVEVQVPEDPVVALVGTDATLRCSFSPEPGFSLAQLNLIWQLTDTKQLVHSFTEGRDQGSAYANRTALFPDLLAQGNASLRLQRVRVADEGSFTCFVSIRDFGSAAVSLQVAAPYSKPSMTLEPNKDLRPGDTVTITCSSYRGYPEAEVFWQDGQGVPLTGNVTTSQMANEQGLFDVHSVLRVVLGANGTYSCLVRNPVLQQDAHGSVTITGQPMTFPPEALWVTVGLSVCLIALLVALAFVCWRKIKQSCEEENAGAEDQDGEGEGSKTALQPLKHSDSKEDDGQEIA

| Binder | binding in a display sort |
| --- | --- |
| B1 | not found |
| B2 | not found |
| B3 | not found |
| B4 | not found |
| B5 | not found |
| B6 | not found |
| B7 | not found |
| B8 | not found |
| B9 | not found |
| B10 | not found |
| B11 | not found |
| B12 | not found |
| B13 | not found |
| B14 | not found |
| B15 | not found |
| B16 | not found |
| B17 | not found |
| B18 | not found |
| B19 | not found |

| Binder | binding in a display sort |
| --- | --- |
| B20 | not found |
| B21 | not found |
| B22 | not found |
| B23 | not found |
| B24 | not found |
| B25 | not found |
| B26 | not found |
| B27 | not found |
| B28 | not found |
| B29 | not found |
| B30 | not found |
| B31 | not found |
| B32 | not found |
| B33 | not found |
| B34 | not found |
| B35 | not found |
| B36 | not found |
| B37 | not found |
| B38 | not found |
